Data taken from the supplement of paper PMC9492666.

Tests used:
HCC1937 = experiment: relative cell viability, compound alone, vs DMSO (fraction of DMSO control); higher = less growth inhibition; conditions: 72 h
MDA-MB-231 = experiment: as above; conditions: 72 h
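Further: viability read out with the CCK-8 kit in 96-well plates, screening a set of 303 compounds acting on lipid metabolism targets.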

| SMILES | relative cell viability (HCC1937) | relative cell viability (MDA-MB-231) |
| --- | --- | --- |
| CC(C)c1onc(-c2c(Cl)cccc2Cl)c1COc1ccc(/C=C/c2cccc(C(=O)O)c2)c(Cl)c1 | 1.03 | 0.968 |
| CN1c2ccccc2C(=O)Nc2cnc(Nc3ccc(N4CCC(O)CC4)cc3)nc21 | 0.384 | 0.55 |
| O=C(c1c2ccccc2cc2ccccc12)N1CCC(N2CCC[C@@H](C(=O)N3CCOCC3)C2)CC1 | 0.763 | 0.836 |
| O=C(Nc1cccnc1)N1CCC(Cc2cccc(Oc3ccc(C(F)(F)F)cn3)c2)CC1 | 1.14 | 1.01 |
| CC(=O)c1c(C)cc2cccc(O)c2c1O [Nepodin] | 0.75 | 0.797 |
| O=C(NCCS(=O)(=O)c1ccc(C(F)(F)F)cn1)c1ccc(Cl)cc1 | 0.749 | 0.901 |
| Cc1cc(N2C[C@@H](C)N[C@@H](C)C2)ncc1-c1ccc(-c2nc3c(ccn3C)c(=O)[nH]2)cc1 | 0.855 | 1.05 |
| CCCCCCCCCCCCCCCC(=O)NCCO [Palmidrol] | 1.39 | 1.13 |
| CCCc1c(-c2ccccc2)[nH]n(-c2ccccn2)c1=O [APX-115 free base] | 0.838 | 0.835 |
| C[C@@H]1O[C@@H](O[C@H]2[C@H](Oc3cc(O)c4c(c3)O[C@H](c3ccc(O)cc3)CC4=O)O[C@H](CO)[C@@H](O)[C@@H]2O)[C@H](O)[C@H](O)[C@H]1O [Naringin] | 1.24 | 0.892 |
| CN1CCN(C(=O)C2C(C(=O)O)[C@H]3CC[C@@H]2O3)CC1 (some centres undefined) | 0.568 | 0.616 |
| CC1=C(/C=C/C(C)=C/C=C/C(C)=C/C=C/C=C(C)/C=C/C=C(C)/C=C/C2=C(C)C(=O)[C@@H](O)CC2(C)C)C(C)(C)C[C@H](O)C1=O [Astaxanthin] | 1.01 | 1.13 |
| CC[C@H]1[C@@H](O)[C@@H]2[C@H](CC[C@]3(C)[C@@H]([C@H](C)CCC(=O)O)CC[C@@H]23)[C@@]2(C)CC[C@@H](O)C[C@@H]12 [Obeticholic Acid] | 0.901 | 0.856 |
| CC(C)(Oc1ccc(CCNC(=O)c2ccc(Cl)cc2)cc1)C(=O)O [Bezafibrate] | 0.628 | 0.823 |
| C[C@H](CCOc1cccc(CC(=O)O)c1)N(Cc1cccc(C(F)(F)F)c1Cl)CC(c1ccccc1)c1ccccc1 | 0.632 | 0.841 |
| N#Cc1ccc(Oc2cccc(NC(=O)Nc3ccc(Cl)c(C(F)(F)F)c3)c2)cc1 | 0.1 | 0.276 |
| O=C(O)CCCc1cc2cc(Cl)ccc2n1S(=O)(=O)c1ccc2ncsc2c1 [Lanifibranor] | 0.754 | 1.07 |
| CC1(C)CC[C@]2(C(=O)O[C@@H]3O[C@H](CO)[C@@H](O)[C@H](O)[C@H]3O)CC[C@]3(C)C(=CC[C@@H]4[C@@]5(C)CC[C@H](O[C@@H]6O[C@H](C(=O)O)[C@@H](O)[C@H](O)[C@H]6O[C@@H]6O[C@H](CO)[C@@H](O)[C@H](O)[C@H]6O)C(C)(C)[C@@H]5CC[C@]43C)[C@@H]2C1 [Ginsenoside Ro] | 1.02 | 0.9 |
| Cc1c(C(=O)NN2CCOCC2)nn(-c2ccc(Cl)cc2Cl)c1-c1ccc(I)cc1 | 0.645 | 0.817 |
| NC(N)=NN=Cc1cccc(Cl)c1Cl [Raphin1] | 0.818 | 0.72 |
| CS(=O)(=O)c1ccc(-c2nnc(/C=C/c3nnc(-c4ccc(C#N)cc4)o3)n2-c2ccccc2Cl)nc1 | 1.07 | 0.851 |
| CCN(CC)CCN(Cc1ccc(-c2ccc(C(F)(F)F)cc2)cc1)C(=O)Cn1c(SCc2ccc(F)cc2)nc(=O)c2c1CCC2 [Darapladib] | 0.0924 | 0.22 |
| CC(C)=CCC[C@](C)(O)[C@H]1CC[C@]2(C)[C@@H]1[C@H](O)C[C@@H]1[C@@]3(C)CC[C@H](O)C(C)(C)[C@@H]3[C@@H](O)C[C@]12C [(20S)-Protopanaxatriol] | 1.24 | 1 |
| C[C@H](CCC(=O)O)[C@H]1CC[C@H]2[C@@H]3C[C@H](O)[C@@H]4C[C@H](O)CC[C@]4(C)[C@H]3CC[C@]12C [Hyodeoxycholic acid] | 0.929 | 1.02 |
| C=C(C)[C@@H]1CC[C@]2(CO)CC[C@]3(C)[C@H](CC[C@@H]4[C@@]5(C)CC[C@H](O)C(C)(C)[C@@H]5CC[C@]43C)[C@@H]12 [Betulin] | 0.886 | 0.907 |
| CN(CCOc1ccc(CC2SC(=O)NC2=O)cc1)c1ccccn1 (centres undefined) [Rosiglitazone] | 1.43 | 0.969 |
| Cn1nc(C(=O)N(Cc2ccccc2)Cc2ccc(C(=O)O)cc2)c2c1-c1cc(Cl)ccc1OC2 [Nidufexor] | 0.937 | 0.932 |
